Compounds without any hit were thinned out: in the full panel of roughly 83,000, 20% have a hit.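 Each cell line was grown in a 96-well plate and treated with one concentration of compound for 48 hours. Values below 10 were considered active.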 A number with no mark means an inactive call. Active and inactive are the calls of the source.

Common to all, as to experiment: NCI-60 one-dose screen, 48 h (100 = growth as untreated, 0 = no growth, -100 = all killed)
The subject of one test is SK-MEL-2 melanoma. The conditions noted are these: 10 µM unless noted.
For the next test, the system named is SN12C renal. The conditions noted are these: 10 µM unless noted.
The subject of a further test is UO-31 renal. The conditions noted are these: 10 µM unless noted.
The test system of a further test is TK-10 renal. The conditions noted are these: 10 µM unless noted.
A further test has as its system ACHN renal. Particulars: 10 µM unless noted.
Another test deals with CAKI-1 renal. Particulars: 10 µM unless noted.
The test system of a further test is A498 renal. Particulars: 10 µM.
For a further test, the system named is HL-60(TB) leukemia. The conditions noted are these: 10 µM unless noted.
The next test deals with CCRF-CEM leukemia. The conditions noted are these: 10 µM unless noted.
A further test relates to MOLT-4 leukemia. Particulars: 10 µM unless noted.
Another test deals with SR leukemia. Particulars: 10 µM unless noted.
The next test has as its system OVCAR-8 ovarian. Particulars: 10 µM unless noted.
A further test relates to OVCAR-5 ovarian. Particulars: 10 µM unless noted.
Another test concerns OVCAR-4 ovarian. The conditions noted are these: 10 µM unless noted.
In another test the test system is SK-OV-3 ovarian. Particulars: 10 µM unless noted.
The subject of the next test is IGROV1 ovarian. The conditions noted are these: 10 µM unless noted.
The next test deals with OVCAR-3 ovarian. The conditions noted are these: 10 µM unless noted.
A further test concerns HS 578T breast. Particulars: 10 µM unless noted.
For a further test, the system named is RPMI-8226 leukemia. Particulars: 10 µM unless noted.

With `NC1CC2CCCCC2CC1(O)c1ccccc1` (centres undefined), the growth is 100% in the test with SK-MEL-2 melanoma; 101% in the test with SN12C renal; 83.9% in the test with UO-31 renal; 96.6% in the test on TK-10 renal; 104% in the test with ACHN renal; 107% with CAKI-1 renal. Further, the growth with A498 renal was 89.8%; with HL-60(TB) leukemia, 91.1%; in the test with CCRF-CEM leukemia, 96%; in the test with MOLT-4 leukemia, 85.7%; in the test with SR leukemia, 90.7%; with OVCAR-8 ovarian, 98.6%. For the same molecule, the growth is 95.4% with OVCAR-5 ovarian; 102% in the test on OVCAR-4 ovarian; 107% with SK-OV-3 ovarian; 102% with IGROV1 ovarian; 109% in the test with OVCAR-3 ovarian; 102% with HS 578T breast.
For `COC(=O)C12CC(NC(=O)c3csc([C@@H](C[C@H](C(C)C)N(C)C(=O)[C@@H](NC(=O)[C@H]4CCCCN4C)C4CC4)OC(C)=O)n3)(C1)C2`, the growth in the test on SK-MEL-2 melanoma was 34.7%; in the test with SN12C renal, 37.9%; with UO-31 renal, 48.5%; in the test on TK-10 renal, 39.2%; in the test with ACHN renal, 33.6%; with CAKI-1 renal, 38.6%. For the same molecule, the growth in the test with A498 renal was -5.31% (active); in the test on HL-60(TB) leukemia, -44% (active); with CCRF-CEM leukemia, 17.2%; with MOLT-4 leukemia, 15.9%; in the test with SR leukemia, 17.5%; with RPMI-8226 leukemia it was 22.9%. Also, the growth is 19.3% with OVCAR-8 ovarian; 35.7% in the test with OVCAR-5 ovarian; 43.5% with OVCAR-4 ovarian; 3% (active) with SK-OV-3 ovarian; 29.5% in the test on IGROV1 ovarian; -25.2% (active) with OVCAR-3 ovarian. Also, the growth with HS 578T breast was 33.1%.
For the molecule `ClCCN(CCCl)c1ccc(OCc2ccccc2)cc1`, the growth is 114% with SK-MEL-2 melanoma; 30.8% in the test with SN12C renal; 38.6% in the test on UO-31 renal; 96.3% in the test with TK-10 renal; 17.7% with ACHN renal; 11.4% in the test with CAKI-1 renal. The growth was 68.9% with A498 renal; 10.6% in the test with HL-60(TB) leukemia; 14.4% with CCRF-CEM leukemia; 11.7% in the test on MOLT-4 leukemia; -8.12% (active) in the test with SR leukemia; 64.8% in the test on RPMI-8226 leukemia. Besides, the growth in the test on OVCAR-5 ovarian is 89%; with OVCAR-4 ovarian it was 78.7%; in the test with SK-OV-3 ovarian, 65.2%; in the test on IGROV1 ovarian, 76.7%; with OVCAR-3 ovarian it was 78%; in the test with HS 578T breast, 96.6%.
On to `CC(=O)[O][Hg][c]1c(N)c(C)cc(C)c1F`, for which the growth is 11.6% in the test with SK-MEL-2 melanoma; 5.86% (active) in the test with SN12C renal; 35.1% in the test with UO-31 renal; 97.4% in the test with TK-10 renal; 62.9% in the test with ACHN renal; 45.8% in the test with CAKI-1 renal. The growth in the test on A498 renal was 101%; with HL-60(TB) leukemia it was -12.7% (active); in the test on CCRF-CEM leukemia, -6.01% (active); in the test with MOLT-4 leukemia, -11.2% (active); in the test on SR leukemia, -11.2% (active); in the test on RPMI-8226 leukemia, -12.3% (active). In addition, the growth in the test with OVCAR-8 ovarian was -29.5% (active); in the test on OVCAR-5 ovarian, 47.3%; in the test on OVCAR-4 ovarian, 42%; in the test on SK-OV-3 ovarian, 69.8%; in the test on IGROV1 ovarian it was -32.7% (active); in the test with OVCAR-3 ovarian, -45.8% (active). In addition, in the test on HS 578T breast, the growth was 26.8%.
Turning to `CNC(=O)Oc1cccc(C(F)(F)F)c1`, the growth in the test on SK-MEL-2 melanoma was 106%; in the test on SN12C renal, 93.7%; in the test on UO-31 renal it was 96.3%; in the test with TK-10 renal it was 105%; in the test on ACHN renal, 114%; in the test with CAKI-1 renal, 117%. In addition, the growth in the test on A498 renal is 106%; in the test with HL-60(TB) leukemia it was 114%; in the test on CCRF-CEM leukemia it was 90.6%; in the test with MOLT-4 leukemia it was 97.1%; in the test on SR leukemia, 111%; in the test on RPMI-8226 leukemia it was 87.4%. Besides, the growth in the test with OVCAR-8 ovarian is 87.6%; in the test on OVCAR-5 ovarian, 114%; in the test on OVCAR-4 ovarian, 114%; in the test with SK-OV-3 ovarian, 108%; with IGROV1 ovarian it was 120%; in the test on OVCAR-3 ovarian it was 125%. Further, the growth with HS 578T breast was 121%.
For `N/C(=N\N=C\c1ccc(-c2ccccc2)cc1)N[N+](=O)[O-]`, the growth with SK-MEL-2 melanoma was 47.1%; in the test with SN12C renal, 53.3%; in the test on UO-31 renal it was 45.2%; with TK-10 renal, 44.6%; with ACHN renal it was 52.5%; with CAKI-1 renal, 27.5%. Also, the growth was 5.42% (active) in the test with A498 renal; -16.2% (active) with HL-60(TB) leukemia; 11.9% with CCRF-CEM leukemia; 5.54% (active) in the test on MOLT-4 leukemia; 5.79% (active) with SR leukemia; 20.1% with RPMI-8226 leukemia. For the same molecule, the growth in the test with OVCAR-8 ovarian was 42.6%; with OVCAR-5 ovarian, 56.9%; with OVCAR-4 ovarian, 61.5%; with SK-OV-3 ovarian it was 35.4%; in the test with IGROV1 ovarian it was 34.6%; in the test on OVCAR-3 ovarian, -19.8% (active). For the same molecule, in the test with HS 578T breast, the growth is 44.3%.
Turning to `C=CC12CCN(CC1)C(C(O)c1ccnc3ccc(OC)cc13)C2` (centres undefined), the growth is 97.3% in the test with SK-MEL-2 melanoma; 83.5% with SN12C renal; 48.3% in the test with UO-31 renal; 88.4% in the test on TK-10 renal; 80.4% with ACHN renal; 69.8% with CAKI-1 renal. Also, the growth is 56.9% in the test with A498 renal; 60.7% in the test on HL-60(TB) leukemia; 75.8% in the test on CCRF-CEM leukemia; 67.8% with MOLT-4 leukemia; 37.1% with SR leukemia; 4.37% (active) in the test with RPMI-8226 leukemia. In addition, the growth with OVCAR-8 ovarian is 92.3%; in the test with OVCAR-5 ovarian, 88.4%; in the test on OVCAR-4 ovarian it was 76.9%; with SK-OV-3 ovarian it was 89.2%; in the test on IGROV1 ovarian it was 81.4%; with OVCAR-3 ovarian it was 93.7%.
Turning to `CCCc1cc(O)c2c3c(c(=O)oc2c1)CN(C)CC3`, the growth is 97.7% in the test on SK-MEL-2 melanoma; 39.1% in the test on SN12C renal; 22.7% in the test with UO-31 renal; 47.3% with TK-10 renal; 44.6% in the test with ACHN renal; 4.68% (active) in the test on CAKI-1 renal. In addition, the growth with A498 renal was 15.4%; in the test on HL-60(TB) leukemia it was 6% (active); with CCRF-CEM leukemia, 18.8%; in the test with MOLT-4 leukemia, 27%; with SR leukemia, 15.8%; with RPMI-8226 leukemia, 28.4%. Moreover, the growth in the test on OVCAR-8 ovarian is 32.3%; in the test on OVCAR-5 ovarian, 55.9%; with OVCAR-4 ovarian it was 56.3%; in the test on SK-OV-3 ovarian, 26.8%; in the test on IGROV1 ovarian, 32.7%; with OVCAR-3 ovarian, -3.56% (active). For the same molecule, the growth in the test with HS 578T breast is 45.7%.

The record behind these values is PubChem BioAssay (NCI).
